An excerpt weighted towards active compounds, which were near 19% of everything screened.
RORgamma inh = qHTS for inhibitors of ROR gamma transcriptional activity | Potency, µM (doses to about 53.6 µM), for inactives: at the top dose activity change, negative = inhibition, actives largely listed as inhibitors | Drosophila S2 Gal4-RORgamma UAS-luciferase reporter, 20 h | actives 5.4% (n = 310,000) | Nuclear receptor ROR-gamma (Mus musculus), P51450; further: nearly all actives have a fitted effect of over 60% in size
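Drosophila Schneider cells stably carrying a metallothionein-driven Gal4 DBD–ROR gamma fusion and a UAS-Photinus luciferase reporter were exposed to compound for 1 hr, then induced with copper sulfate (700 uM final) for 20 hr at ambient temperature before luminescence reading.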
TDP1 inh = qHTS Assay for Inhibitors of Tyrosyl-DNA Phosphodiesterase (TDP1); Tyrosyl-DNA phosphodiesterase 1 (Homo sapiens), Q9NUW8; recombinant TDP1, AlphaScreen DNA substrate cleavage; Potency, µM (top dose mostly 130 µM), inactives show top-dose activity change, negative = inhibition, actives largely listed as inhibitors; actives 0.28% (n = 350,000); AID 485290, 2010; further: nearly all actives have a fitted effect of over 40% in size
Target sequence (Q9NUW8 whole entry, looked up): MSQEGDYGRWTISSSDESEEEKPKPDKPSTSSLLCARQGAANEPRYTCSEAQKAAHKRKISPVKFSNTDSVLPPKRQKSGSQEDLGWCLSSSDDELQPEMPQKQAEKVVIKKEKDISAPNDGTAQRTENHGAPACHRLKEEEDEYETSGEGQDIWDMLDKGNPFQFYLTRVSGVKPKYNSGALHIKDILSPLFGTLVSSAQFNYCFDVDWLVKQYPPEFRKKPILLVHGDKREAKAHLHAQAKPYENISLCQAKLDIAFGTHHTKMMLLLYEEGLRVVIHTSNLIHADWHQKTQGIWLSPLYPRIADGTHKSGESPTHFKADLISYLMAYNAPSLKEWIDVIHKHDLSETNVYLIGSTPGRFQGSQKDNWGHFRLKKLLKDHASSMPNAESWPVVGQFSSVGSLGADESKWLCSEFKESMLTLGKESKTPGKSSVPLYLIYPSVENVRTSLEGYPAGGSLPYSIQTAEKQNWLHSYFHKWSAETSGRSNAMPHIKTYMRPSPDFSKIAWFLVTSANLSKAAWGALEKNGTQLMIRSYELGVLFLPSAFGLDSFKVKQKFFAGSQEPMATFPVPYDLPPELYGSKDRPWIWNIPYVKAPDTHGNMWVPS
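E. coli-derived human Tdp1, 1 nM final. Cpd preinc 15 min RT; substrate 15 nM final, 5 min RT; AS bead mix 10 ug/ml final, 10 min RT. Signal loss = tyrosine-FITC cleavage. No-enzyme wells = max signal.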
DT40 TDP1 no CPT = qHTS for Inhibitors of human tyrosyl-DNA phosphodiesterase 1 (TDP1): qHTS in cells in absence of CPT; DT40 Tdp1-/- hTDP1 cells, no CPT, ATP luminescence, 48 h; actives 15% (n = 420,000); Potency, µM (top dose mostly 46.2 µM), for the others: at the top dose activity change, negative = growth inhibition, usual class: inhibitors; further: nearly all actives have a fitted effect of over 55% in size
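Cells were dispensed at 400 per well, compounds added by pin tool, plates incubated ≥48 hr at 37 °C, then CellTiter-Glo added for 30 min at room temperature before luminescence reading. Line: DT40 Tdp1-/- complemented with hTDP1; camptothecin omitted.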
VP16 counter = VP16 counterscreen qHTS for inhibitors of ROR gamma transcriptional activity. AID 2546, 2010. Drosophila S2 Gal4-VP16 UAS-luciferase, luminescence, 20 h. actives 3.5% (n = 310,000). Potency, µM (series often up to 53.6 µM), for inactives: at the highest dose activity, negative = inhibition, hits mostly inhibitors;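 further: Gal4-VP16 expression switched on by copper sulfate through the metallothionein promoter; nearly all actives have a fitted effect of over 50% in size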
TDP1 cell CPT = qHTS for Inhibitors of human tyrosyl-DNA phosphodiesterase 1 (TDP1): qHTS in cells in presence of CPT; chicken DT40 Tdp1-/-;hTDP1 cells + 20 nM CPT, ATP luminescence, 48 h; Potency, µM (highest dose often 46.2 µM), for the others: at the highest dose activity change, negative = growth inhibition, usual class: inhibitors; actives 12% (n = 420,000); AID 686979, 2013; further: nearly all actives have a fitted effect of over 55% in size
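Chicken DT40 Tdp1-/- cells stably complemented with human TDP1 were seeded at 400 cells/well in medium containing 20 nM camptothecin, exposed to pin-transferred compounds, and grown at 37 °C for at least 48 hr. Viability was read as ATP luminescence.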
Numbers without * were called inactive; ? = inconclusive; nt = no result given; [ ] = dose if it differs, or a comment. The call rests on the fitted dose curve; in most records, active means well fitted curve in the direction sought with a large enough effect; inconclusive means small, poorly fitted or top-dose-only effect, or another doubt; inactive means no such curve, though single readings can be large; an effect the other way counts as inactive or inconclusive. On the % scale 0 is the no-effect control and ±100 the full control effect; potency means the concentration at half of the fitted maximal effect.

SMILES | RORgamma inh | TDP1 inh | DT40 TDP1 no CPT | VP16 counter | TDP1 cell CPT
Cc1cccc(CNC(=O)CCCN2C(=O)COc3ccc(C)cc32)c1 | nt | 5.1% | ? | nt | 14.6µM*
CCc1cccc(C)c1NS(=O)(=O)c1c(C(=O)N2CCC(C)CC2)c(C)n(C)c1C | nt | 1.2% | ? | nt | 18.4µM*
Cc1cc(C)c(OCCNC(=O)c2ccccc2Sc2ccccc2C#N)c(C)c1 | ? | -5.5% | ? | -24.9% | 18.4µM*
CN(C)Cc1ccccc1-c1cncnc1NCc1cccnc1 | 8.7% | nt | ? | -6.0% | ?
Cc1ccc(-n2c(=O)c3c4c(sc3n(Cc3cc(=O)n5cc(Cl)ccc5n3)c2=O)CCC4)cc1C | nt | 2.9% | -6.0% | nt | -10.4%
COc1ccc(N2CCc3c(C)nc(SC)nc32)cc1 | 13.8% | 0.0% | ? | 5.5%[10 µM] | 2.8%
CSc1nc2ccc(NS(=O)(=O)c3c(Cl)cccc3Cl)cc2s1 | 29.8% | 2.3% | 2.0% | 0.3% | -12.3%
Cc1c(Cl)cccc1NC(=S)NN | 3.55µM* | -2.7% | ? | 10µM* | ?
CCOC(=O)[C@]12CCC=C1N(Cc1ccc(Cl)cc1Cl)C(=O)[C@H](CC(=O)NCc1cccs1)C2 | nt | nt | 20.6µM* | nt | ?
CC(C)(C)n1nnnc1C(c1ccncc1)N1CCCCCC1 (centres undefined) | -18.1% | 4.8% | -4.8% | -8.4% | -22.9%
COc1ccc(NC(=O)/C(Cl)=C(/Cl)S(=O)Cc2ccc(Cl)cc2)cn1 (centres undefined) | 0.794µM* | 4.9% | 0.259µM* | 2.82µM* | 0.13µM*
O=C(CSc1nc2ccccc2nc1Cc1ccc(Cl)cc1)N1CCN(c2ccccc2F)CC1 | nt | 0.0% | 20.6µM* | nt | 16.4µM*
COC(=O)Cc1cc(=O)n2[nH]c(SC)nc2n1 | 4.0% | 4.7% | -1.6% | -1.8% | -1.4%
COc1ccc2[nH]c(=O)c(CN(Cc3ccc(C)cc3)Cc3nnnn3CC3CCCO3)cc2c1 (centres undefined) | ? | 4.7% | ? | -4.5% | ?
CCn1cc(C(=O)O)c(=O)c2cnc(N3CCN(C(=S)Nc4ccccc4C(F)(F)F)CC3)nc21 | -0.2% | 5.2% | 29.1µM* | 0.0% | -29.8%
Cc1ccc(C)c(N2CCN(C(=O)c3csc(C)c3C)CC2)c1 | -12.8% | 3.5% | ? | -10.5% | ?
O=C(NCc1cccc(Cl)c1)c1ccc2c(Cl)c3c(nc2c1)CCCC3 | nt | 4.6% | 14.6µM* | nt | ?
COc1ccc2c(CN(C)c3ccccc3)cc(=O)oc2c1 | 39.4% | 9.8% | ? | 7.7% | 29.1µM*
COc1cc(C2CC(=O)Nc3c2c(=O)[nH]c2nc4ccccc4n32)ccc1O (centres undefined) | nt | 1.9% | nt | nt | nt
COc1ccc(C(CNC(=O)c2ccc(S(=O)(=O)N3CCCC3)cc2)N(C)C)cc1OC (centres undefined) | 14.3% | 5.8% | 1.8% | -1.3% | ?
CCCCOCCCNC(=O)C[C@@H]1C[C@@]2(C(=O)OCC)CCC=C2N(Cc2ccc(Cl)cc2Cl)C1=O | nt | nt | 14.6µM* | nt | 20.6µM*
COc1cc(C(=O)NCC(=O)NCCN2C(=O)S/C(=C\c3ccccc3Cl)C2=O)cc(OC)c1OC | nt | 1.5% | 18.4µM* | nt | 18.4µM*
CN(C)c1ccc(N=Nc2ccc(C(=O)O)cc2)cc1 | 0.501µM* | nt | 2.5% | 1.41µM* | 0.0%
Cc1ccc(S(=O)(=O)N2CCCC2)cc1C(=O)NCc1ccccn1 | -8.0% | 1.5% | -2.0% | 4.0% | 8.5%
Oc1ccc(N=Nc2ccc3c(c2)OCCO3)c2ncccc12 | 0.316µM* | 12.8% | 2.06µM* | 0.398µM* | 2.91µM*
SMILES | RORgamma inh | TDP1 inh | DT40 TDP1 no CPT | VP16 counter | TDP1 cell CPT
CCOc1ccc(NC(=O)CSc2ccc3ccccc3n2)cc1 | nt | nt | -11.5% | nt | 5.6%
CC1CCCCC12NC(=O)N(CC(=O)Nc1sc3c(c1C(N)=O)CCC3)C2=O (centres undefined) | -1.6% | nt | -20.4% | -12.1% | ?
c1cncc(-c2nc(N3CCOCC3)c3ccccc3n2)c1 | -7.8% | -6.1% | 35.5µM* | -10.7% | ?
O=C1c2ccccc2C(=O)N1C/C=C/c1ccccc1 | -21.4% | 1.1% | 3.6% | -5.1% | 5.1%
O=c1cc(-c2ccccc2Cl)oc2c(NS(=O)(=O)c3ccccc3C(F)(F)F)ccc(O)c12 | 1.8% | nt | -11.7% | 1.2% | -26.1%
COC(=O)c1ccc(N2C(=O)Cc3cc(OC)c(OC)cc3C2c2ccc(F)cc2)cc1 (centres undefined) | nt | 11.0% | ? | nt | 14.6µM*
O=C(CCNc1cc(Cl)cc(Cl)c1)c1cccs1 | 35.9% | -1.1% | ? | -4.7% | ?
S=c1[nH]nc(-c2cccnc2)n1/N=C/c1ccc(Br)s1 | ? | nt | -3.4% | ? | 13.3%
COc1ccc(C(=O)C2CCCN(Cc3cn(C)nc3-c3ccccc3)C2)cc1F (centres undefined) | 2.6% | 5.1% | 25.9µM* | -0.6% | ?
Cc1ccc(N=Nc2cc(C)ccc2O)c(C)c1 | -20.2% | nt | 19.7% | -3.8% | 0.1%
Cc1[nH]n(C(N)=S)c(=O)c1N=Nc1cccc([N+](=O)[O-])c1C | nt | 8.0% | ? | nt | -5.4%
C=CCN1C(c2cccc(C(F)(F)F)c2)=CS/C1=C(\C#N)c1nnc(N2CCOCC2)n1-c1ccccc1 | nt | nt | ? | nt | 23.1µM*
COc1cc(NC(=S)NC(=O)c2ccccc2F)ccc1NC(=O)c1cccs1 | ? | 8.2% | 7.8% | -18.3% | 0.7%
O=c1cc(Br)c(O)c(Br)cc1Br | nt | nt | 18.4µM* | nt | ?
CN(CC(=O)Nc1ccc(N2CCOCC2)cc1)C(=O)CCc1cc(C(C)(C)C)c(O)c(C(C)(C)C)c1 | nt | 13.9% | 16.4µM* | nt | ?
CC(=O)Nc1ccc(S(=O)(=O)N2CCN(CCCOc3ccccc3Cl)CC2)cc1 | ? | 1.8% | -5.2% | ? | -5.2%
CC(C)(C)OC(=O)N(CCc1ccccc1)Cc1ccc(OCc2cccc(NC(=O)C3CCC3)c2)cc1 | nt | nt | 14.6µM* | nt | 20.6µM*
COC(=O)c1cc(O)c(O)c(O)c1 | -10.5% | nt | ? | -4.9% | ?
COc1ccc2cc(CN(CCO)C(=O)c3ccccc3F)c(=O)[nH]c2c1 | 20.3% | 6.2% | -13.1% | 13.6% | -10.6%
Cc1cn(CC(=O)NCc2ccccn2)c(=O)[nH]c1=O | nt | nt | 12.6% | nt | -2.4%
O=c1oc2c(CN3CCOCC3)c(O)ccc2cc1-c1ccccc1 | nt | 1.1% | nt | nt | nt

Screening data deposited in PubChem BioAssay by National Center for Advancing Translational Sciences (NCATS).
